Drawing on PubChem BioAssay (EPA / NIEHS), this text covers outcome and AC50 for 4 compounds.

The structures appear in SMILES notation. Values joined by “and” are separate entries in the source; they are usually repeats but may differ in a detail not shown here. Equal values may be shown once. Inconclusive results are not listed. Active and inactive are the calls of the source. The calls were made as follows, unless noted: active = hit-call score of the fitted dose curve at least 0.9, where 1 is the maximum; inactive = score below 0.9.

Assay [1] can be described thus: ATG_PBREM_CIS: Attagene CIS-FACTORIAL HepG2 Assay for human Phenobarbital-responsive Enhancer Module (PBREM) (AID 2282955). The conditions noted are these: HepG2 PBREM cis-reporter, Attagene multiplexed transcription; actives raise or lower the signal. Summed up:
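HepG2 cells transiently transfected with multiple cis-regulated reporter units measure endogenous transcription factor activity; 24 h compound exposure. Reporter mRNA quantified by RT-PCR, fluorescent labelling, HpaI digestion and capillary electrophoresis; bidirectional fit versus DMSO.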

Assay [2] has as its target Paired box protein Pax-6 (Homo sapiens) (UniProt P26367). In words: ATG_Pax6_CIS: Attagene CIS-FACTORIAL HepG2 Assay for human Paired Box 6 (PAX6) (AID 2282956). The following applies: HepG2 CIS-FACTORIAL PAX6 reporter transcription, RNA readout; actives raise or lower the signal. In outline:
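HepG2 cells transiently transfected with cis-promoter-driven multiplexed reporter units sensing endogenous transcription factor activity; 24 h chemical exposure. Reporter mRNA quantified by RT-PCR, 6-FAM labelling, HpaI digestion and capillary electrophoresis; bidirectional fit versus DMSO baseline.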

Assay [3] in a line: ATG_PXRE_CIS: Attagene CIS-FACTORIAL HepG2 Assay for human Pregnane X Receptor Element (PXRE) (AID 2282957). The conditions noted are these: HepG2 Attagene CIS-FACTORIAL PXRE reporter, mRNA; actives raise or lower the signal. In outline: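 Transfect HepG2 with MRTUs (cis promoter elements); dose chemical, incubate 24 h; isolate RNA, RT with oligo(dT), PCR, 6-FAM label, HpaI cut, CE. Gain/loss fit vs DMSO.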

Assay [4] can be described thus: ATG_PPRE_CIS: Attagene CIS-FACTORIAL HepG2 Assay for human Peroxisome Proliferator-activated Response Element (PPRE) (AID 2282958). The following applies: HepG2 PPRE cis-element reporter, Attagene transcription factor profiling; actives raise or lower the signal. In outline:
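HepG2 cells are transiently transfected with multiplexed cis-promoter reporter units to report endogenous PPAR activity. After 24 h dosing, reporter mRNA is read by RT-PCR and capillary electrophoresis. Fitting is bidirectional against DMSO.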

Assay [5] is described as follows: ATG_RORE_CIS: Attagene CIS-FACTORIAL HepG2 Assay for human RAR-related Orphan Receptor Element (RORE) (AID 2282959). The following applies: HepG2 Attagene cis-factorial RORE reporter, mRNA; actives raise or lower the signal. In outline:
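HepG2 cells carrying transiently transfected cis-regulated reporter units; RORE-driven reporter mRNA quantified 24 h post-dosing by RT-PCR, 6-FAM primer extension, HpaI digestion and capillary electrophoresis. Bidirectional fit versus DMSO.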

Assay [6] deals with Transcription factor Sp1 (Homo sapiens) (UniProt P08047). In words: ATG_Sp1_CIS: Attagene CIS-FACTORIAL HepG2 Assay for human Specificity Protein 1 (Sp1) (AID 2282961). The following applies: HepG2 Sp1 cis-reporter transcription, actives raise or lower the signal. Summed up:
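HepG2 cells transiently transfected with multiplexed cis-regulated reporter constructs, chemical exposure 24 h. Reporter mRNA quantified by RT-PCR with capillary electrophoresis; bidirectional fit relative to DMSO.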

Assay [7] in a line: ATG_SREBP_CIS: Attagene CIS-FACTORIAL HepG2 Assay for human Sterol Regulatory Element Binding (SREBP) (AID 2282962). The following applies: HepG2 Attagene cis-factorial SREBP reporter, mRNA; actives raise or lower the signal. Summed up:
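HepG2 cells transiently transfected with multiplexed cis-promoter reporter units sensing endogenous transcription factors; reporter mRNA measured 24 h after dosing by RT-PCR, 6-FAM labeling, HpaI digestion and capillary electrophoresis. Bidirectional fit versus DMSO.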

Assay [8] addresses Signal transducer and activator of transcription 3 (Homo sapiens) (UniProt P40763). In words: ATG_STAT3_CIS: Attagene CIS-FACTORIAL HepG2 Assay for human Signal Transducer and Activator of Transcription 3 (STAT3) (AID 2282963). The conditions noted are these: HepG2, Attagene cis-factorial STAT3 reporter transcription; actives raise or lower the signal. In outline: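 Endogenous STAT3-responsive cis-element activity was read in transiently transfected HepG2 cells after 24 h treatment. Reporter transcripts were quantified via RT-PCR and capillary electrophoresis, with DMSO as negative control and bidirectional curve fitting.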

Assay [9] is described as follows: ATG_TA_CIS: Attagene CIS-FACTORIAL HepG2 Assay for human TA Basal Promoter (AID 2282964). The conditions noted are these: HepG2 Attagene CIS-factorial TA basal promoter reporter; actives raise or lower the signal. In outline:
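Fluorescence from labelled RT-PCR reporter fragments, separated by capillary electrophoresis, gives the signal. Cells: HepG2 transiently carrying multiple reporter units, 24 h chemical dosing. Gain or loss relative to DMSO.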

Assay [10] can be described thus: ATG_TCF_b_cat_CIS: Attagene CIS-FACTORIAL HepG2 Assay for human T-Cell-Factor with beta-catenin (TCF/b-cat) (AID 2282965). The following applies: HepG2 TCF/beta-catenin cis-reporter transcription, actives raise or lower the signal. In outline:
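Endogenous TCF/LEF activity read as reporter transcript level via RT-PCR and capillary electrophoresis fluorescence in transfected HepG2, 24 h exposure; gain or loss of signal fitted against DMSO controls.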

Assay [11] in a line: ATG_TAL_CIS: Attagene CIS-FACTORIAL HepG2 Assay for human TAL Basal Promoter (AID 2282966).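 Also: background control endpoint measuring basal TAL promoter reporter mRNA not a specific factor.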 The following applies: HepG2 Attagene cis-factorial TAL promoter reporter; actives raise or lower the signal. In outline: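 Fluorescence of labelled reporter cDNA fragments, resolved by capillary electrophoresis, gave the readout. Human HepG2 liver cells carried transiently transfected cis-element reporter units and were treated for 24 hours; activity was fitted bidirectionally against DMSO.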

Assay [12] in a line: ATG_TGFb_CIS: Attagene CIS-FACTORIAL HepG2 Assay for human Transforming Growth Factor (TGF) (AID 2282967). The following applies: HepG2 Attagene CIS TGFb reporter, mRNA transcription; actives raise or lower the signal. In outline:
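Bidirectional fitting relative to DMSO gave the endpoint. Underlying data: reporter mRNA from HepG2 cells carrying transiently transfected cis-regulated reporter constructs, harvested 24 h after dosing and analyzed by RT-PCR and capillary electrophoresis.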

A short description of assay [13]: ATG_VDRE_CIS: Attagene CIS-FACTORIAL HepG2 Assay for human Vitamin D Receptor Element (VDRE) (AID 2282968). The conditions noted are these: HepG2 VDRE cis-reporter transcription, actives raise or lower the signal. In outline: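 Reporter mRNA induction, quantified by capillary electrophoresis of fluorescently labelled RT-PCR products, was read 24 h after dosing HepG2 cells carrying transiently transfected cis-regulated reporter units; gain or loss relative to DMSO.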

The target in assay [14] is Nuclear receptor subfamily 1 group I member 3 (Homo sapiens) (UniProt Q14994). In words: ATG_CAR_TRANS: Attagene TRANS-FACTORIAL HepG2 Assay for human Constitutive Androstane Receptor (CAR) (AID 2282969; active = hit-call score of the fitted dose curve at least 0.9, where 1 is the maximum;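 also: activators raise reporter mRNA above DMSO so AC50 marks induction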). The following applies: HepG2 Attagene TRANS-FACTORIAL CAR reporter. In outline: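 Readout is reporter mRNA induction, quantified by fluorescent primer extension and capillary electrophoresis after RT-PCR. Cells were HepG2 transiently carrying chimeric NR-Gal4 constructs with GAL4-UAS reporters, treated for 24 h; activity scored upward from DMSO.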

Assay [15] addresses Estrogen receptor (Homo sapiens) (UniProt P03372). In words: ATG_ERa_TRANS: Attagene TRANS-FACTORIAL HepG2 Assay for human Estrogen Receptor alpha (ERa) (AID 2282970; active = hit-call score of the fitted dose curve at least 0.9, where 1 is the maximum). The conditions noted are these: HepG2 Attagene TRANS ERa GAL4 reporter, mRNA. In outline: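 Human liver HepG2, transient transfection of multiple GAL4-UAS reporter units; TRANS format (exogenous NR-Gal4 chimera). 24 h dosing. Readout: reporter mRNA, RT-PCR, 6-FAM primer extension, HpaI digest, capillary electrophoresis. Positive direction vs DMSO.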

In assay [16] the target is X-box-binding protein 1 (Homo sapiens) (UniProt P17861). In words: ATG_Xbp1_CIS: Attagene CIS-FACTORIAL HepG2 Assay for human X-box Binding Protein 1 (XBP1) (AID 2282972). The conditions noted are these: HepG2 XBP1 cis-element reporter, Attagene multiplex; actives raise or lower the signal. Summed up: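 HepG2 cells transiently transfected with multiple cis-element reporter units report endogenous TF activity; 24 h exposure, then reporter mRNA measured by RT-PCR, 6-FAM labelling, HpaI digestion and capillary electrophoresis. Bidirectional fitting versus DMSO.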

The target in assay [17] is Steroid hormone receptor ERR1 (Homo sapiens) (UniProt P11474). In words: ATG_ERRa_TRANS: Attagene TRANS-FACTORIAL HepG2 Assay for human Estrogen-Related Receptor alpha (ERRa) (AID 2282971; active = hit-call score of the fitted dose curve at least 0.9, where 1 is the maximum). The conditions noted are these: HepG2 Attagene TRANS reporter, ERRa transactivation. In outline:
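Reporter transcript induction was quantified by RT-PCR and capillary electrophoresis of FAM-labelled, HpaI-cut products after 24 h treatment of HepG2 cells carrying transiently transfected GAL4-UAS reporter units and an exogenous ERRa-Gal4 fusion; activity scored as increase over DMSO.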

Assay [18] is described as follows: ATG_M_19_TRANS: Attagene TRANS-FACTORIAL HepG2 Assay for M19 Transcription Factor (Internal Marker) (AID 2282974; active = hit-call score of the fitted dose curve at least 0.9, where 1 is the maximum). The following applies: HepG2 Attagene TRANS-FACTORIAL M19 internal marker reporter. In outline:
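HepG2 transiently transfected with GAL4-UAS multiplex reporter constructs, exposed 24 h; reporter RNA quantified by RT-PCR, 6-FAM labeling, HpaI digestion and capillary electrophoresis; internal background marker fitted upward versus DMSO.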

Assay [19] is described as follows: ATG_Sox_CIS: Attagene CIS-FACTORIAL HepG2 Assay for human SRY-box transcription factor (SOX) (AID 2282960). The conditions noted are these: HepG2 Attagene cis-factorial SOX reporter, mRNA; actives raise or lower the signal. Summed up: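 HepG2 cells transiently transfected with multiple cis-regulated reporter units, then dosed for 24 h. Reporter mRNA quantified by RT-PCR, fluorescent labelling, HpaI digestion and capillary electrophoresis; bidirectional fit versus DMSO.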

In assay [20] the target is Androgen receptor (Homo sapiens) (UniProt P10275). In words: ATG_AR_TRANS: Attagene TRANS-FACTORIAL HepG2 Assay for human Androgen Receptor (AR) (AID 2282973; active = hit-call score of the fitted dose curve at least 0.9, where 1 is the maximum). The following applies: HepG2 Attagene TRANS-FACTORIAL AR reporter transcription. In outline: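 Steps: transfect HepG2 with multiple GAL4-UAS reporter transcription units (TRANS format, exogenous NR-Gal4 protein); dose 24 h; isolate RNA, reverse-transcribe, PCR-amplify, FAM-label, HpaI-digest; resolve by capillary electrophoresis. Positive direction vs DMSO.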

As usually defined, the AC50 is the concentration at which the activity in the assay is half-maximal.

Chain of Estrogen receptor (Homo sapiens) (P03372 whole entry, looked up, the tested form may be a part): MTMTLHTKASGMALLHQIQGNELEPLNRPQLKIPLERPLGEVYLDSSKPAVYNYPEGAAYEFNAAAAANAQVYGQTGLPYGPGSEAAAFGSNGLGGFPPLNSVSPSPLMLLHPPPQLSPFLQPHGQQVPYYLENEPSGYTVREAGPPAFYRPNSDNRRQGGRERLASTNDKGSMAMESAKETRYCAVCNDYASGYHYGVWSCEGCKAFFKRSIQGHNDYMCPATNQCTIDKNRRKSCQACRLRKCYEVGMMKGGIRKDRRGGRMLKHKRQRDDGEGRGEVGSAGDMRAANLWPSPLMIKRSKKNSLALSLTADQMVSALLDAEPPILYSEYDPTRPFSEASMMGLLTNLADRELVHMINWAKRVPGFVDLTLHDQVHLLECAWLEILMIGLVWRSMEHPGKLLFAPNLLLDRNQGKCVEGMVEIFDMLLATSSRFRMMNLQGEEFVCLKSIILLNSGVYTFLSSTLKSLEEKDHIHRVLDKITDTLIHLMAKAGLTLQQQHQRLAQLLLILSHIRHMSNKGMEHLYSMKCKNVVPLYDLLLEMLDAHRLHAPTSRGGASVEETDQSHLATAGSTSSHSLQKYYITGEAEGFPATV
Chain of Signal transducer and activator of transcription 3 (Homo sapiens) (P40763 whole entry, looked up): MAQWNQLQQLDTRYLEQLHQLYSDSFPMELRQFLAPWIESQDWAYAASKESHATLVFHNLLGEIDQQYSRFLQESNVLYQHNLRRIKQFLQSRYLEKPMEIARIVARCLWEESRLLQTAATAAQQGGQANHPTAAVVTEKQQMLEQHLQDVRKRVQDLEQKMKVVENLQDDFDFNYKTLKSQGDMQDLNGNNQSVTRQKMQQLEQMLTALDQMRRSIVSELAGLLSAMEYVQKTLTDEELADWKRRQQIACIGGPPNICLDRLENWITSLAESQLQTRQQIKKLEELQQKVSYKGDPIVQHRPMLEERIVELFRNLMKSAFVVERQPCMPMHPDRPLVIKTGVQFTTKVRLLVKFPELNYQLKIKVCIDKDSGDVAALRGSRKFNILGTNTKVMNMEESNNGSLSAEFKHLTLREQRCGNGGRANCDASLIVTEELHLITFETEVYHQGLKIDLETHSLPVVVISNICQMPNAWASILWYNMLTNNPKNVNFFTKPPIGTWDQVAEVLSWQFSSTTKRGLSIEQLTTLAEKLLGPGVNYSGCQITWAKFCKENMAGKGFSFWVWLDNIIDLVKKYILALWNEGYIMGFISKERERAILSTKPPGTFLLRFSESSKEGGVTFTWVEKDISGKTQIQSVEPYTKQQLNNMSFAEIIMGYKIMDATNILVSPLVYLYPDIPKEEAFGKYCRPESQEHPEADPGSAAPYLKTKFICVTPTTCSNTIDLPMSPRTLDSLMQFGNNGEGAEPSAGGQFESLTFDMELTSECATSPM
Chain of Paired box protein Pax-6 (Homo sapiens) (P26367 whole entry, looked up): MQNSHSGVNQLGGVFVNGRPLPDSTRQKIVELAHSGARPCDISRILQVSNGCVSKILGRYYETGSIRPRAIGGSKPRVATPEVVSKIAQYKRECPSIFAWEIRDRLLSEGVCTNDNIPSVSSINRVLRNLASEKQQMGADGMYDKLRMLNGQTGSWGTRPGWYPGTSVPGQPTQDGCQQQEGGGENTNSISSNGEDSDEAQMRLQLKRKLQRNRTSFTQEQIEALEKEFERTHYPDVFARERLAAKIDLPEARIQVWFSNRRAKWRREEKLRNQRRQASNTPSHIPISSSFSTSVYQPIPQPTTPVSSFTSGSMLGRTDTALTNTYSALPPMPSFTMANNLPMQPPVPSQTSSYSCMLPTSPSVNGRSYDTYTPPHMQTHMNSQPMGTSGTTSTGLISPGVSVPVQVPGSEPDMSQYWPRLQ
Chain of Nuclear receptor subfamily 1 group I member 3 (Homo sapiens) (Q14994 whole entry, looked up, the tested form may be a part): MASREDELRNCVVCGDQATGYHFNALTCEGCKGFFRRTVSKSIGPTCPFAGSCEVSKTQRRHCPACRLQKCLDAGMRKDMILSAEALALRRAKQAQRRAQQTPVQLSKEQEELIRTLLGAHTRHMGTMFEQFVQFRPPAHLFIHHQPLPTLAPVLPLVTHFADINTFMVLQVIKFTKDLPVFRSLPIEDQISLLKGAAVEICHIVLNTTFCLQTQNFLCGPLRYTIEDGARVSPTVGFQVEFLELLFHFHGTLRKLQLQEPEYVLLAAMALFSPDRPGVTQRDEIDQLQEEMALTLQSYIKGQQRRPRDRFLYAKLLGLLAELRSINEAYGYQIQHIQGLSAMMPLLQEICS
Chain of Transcription factor Sp1 (Homo sapiens) (P08047 whole entry, looked up): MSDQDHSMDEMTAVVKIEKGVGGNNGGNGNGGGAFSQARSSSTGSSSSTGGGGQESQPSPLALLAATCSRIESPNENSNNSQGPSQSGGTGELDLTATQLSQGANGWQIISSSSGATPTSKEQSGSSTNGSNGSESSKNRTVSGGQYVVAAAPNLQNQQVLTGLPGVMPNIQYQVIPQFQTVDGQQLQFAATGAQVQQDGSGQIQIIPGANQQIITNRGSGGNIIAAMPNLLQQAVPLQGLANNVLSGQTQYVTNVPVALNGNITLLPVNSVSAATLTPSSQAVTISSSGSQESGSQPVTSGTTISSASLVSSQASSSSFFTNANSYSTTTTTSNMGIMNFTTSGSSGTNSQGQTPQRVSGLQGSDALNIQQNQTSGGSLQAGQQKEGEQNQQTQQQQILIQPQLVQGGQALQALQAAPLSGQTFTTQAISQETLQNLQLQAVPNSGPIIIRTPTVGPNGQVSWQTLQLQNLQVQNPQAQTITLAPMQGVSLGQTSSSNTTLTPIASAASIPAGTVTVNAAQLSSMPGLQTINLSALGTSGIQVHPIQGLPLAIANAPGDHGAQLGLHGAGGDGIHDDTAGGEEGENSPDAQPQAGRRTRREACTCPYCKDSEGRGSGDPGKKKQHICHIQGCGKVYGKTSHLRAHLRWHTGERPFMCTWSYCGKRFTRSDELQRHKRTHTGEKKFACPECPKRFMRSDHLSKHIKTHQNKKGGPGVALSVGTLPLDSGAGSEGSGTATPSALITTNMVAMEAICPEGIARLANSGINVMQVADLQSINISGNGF
Chain of X-box-binding protein 1 (Homo sapiens) (P17861 whole entry, looked up): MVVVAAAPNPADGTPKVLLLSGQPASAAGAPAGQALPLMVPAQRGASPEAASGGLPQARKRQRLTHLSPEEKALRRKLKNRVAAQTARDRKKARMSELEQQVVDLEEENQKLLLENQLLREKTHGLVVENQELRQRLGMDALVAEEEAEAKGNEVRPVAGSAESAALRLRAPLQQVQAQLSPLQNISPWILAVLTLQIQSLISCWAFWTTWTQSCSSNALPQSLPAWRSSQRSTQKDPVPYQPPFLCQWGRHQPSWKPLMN
Chain of Androgen receptor (Homo sapiens) (P10275 whole entry, looked up, the tested form may be a part): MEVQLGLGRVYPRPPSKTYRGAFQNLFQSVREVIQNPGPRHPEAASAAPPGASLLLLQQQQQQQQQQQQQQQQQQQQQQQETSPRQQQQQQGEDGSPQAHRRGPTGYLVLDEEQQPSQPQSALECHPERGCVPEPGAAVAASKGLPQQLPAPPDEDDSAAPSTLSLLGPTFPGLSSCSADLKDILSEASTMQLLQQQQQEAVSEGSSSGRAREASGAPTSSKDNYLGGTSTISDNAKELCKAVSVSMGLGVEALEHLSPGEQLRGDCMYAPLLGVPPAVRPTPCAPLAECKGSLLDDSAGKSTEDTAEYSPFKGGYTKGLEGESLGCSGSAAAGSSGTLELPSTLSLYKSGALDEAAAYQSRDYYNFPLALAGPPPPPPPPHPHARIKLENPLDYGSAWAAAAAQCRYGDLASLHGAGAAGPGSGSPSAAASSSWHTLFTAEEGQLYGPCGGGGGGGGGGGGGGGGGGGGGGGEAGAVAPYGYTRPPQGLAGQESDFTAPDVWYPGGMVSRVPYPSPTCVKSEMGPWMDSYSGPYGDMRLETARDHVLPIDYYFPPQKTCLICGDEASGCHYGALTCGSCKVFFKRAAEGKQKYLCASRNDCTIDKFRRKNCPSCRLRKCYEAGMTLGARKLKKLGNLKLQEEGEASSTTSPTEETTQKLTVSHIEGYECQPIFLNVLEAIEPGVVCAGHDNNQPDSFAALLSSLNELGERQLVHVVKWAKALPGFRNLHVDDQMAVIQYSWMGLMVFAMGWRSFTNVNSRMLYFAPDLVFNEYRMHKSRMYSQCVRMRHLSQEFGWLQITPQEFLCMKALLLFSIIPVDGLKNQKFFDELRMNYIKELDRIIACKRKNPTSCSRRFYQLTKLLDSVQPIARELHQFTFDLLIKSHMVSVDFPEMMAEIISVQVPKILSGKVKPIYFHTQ
Chain of Steroid hormone receptor ERR1 (Homo sapiens) (P11474 whole entry, looked up, the tested form may be a part): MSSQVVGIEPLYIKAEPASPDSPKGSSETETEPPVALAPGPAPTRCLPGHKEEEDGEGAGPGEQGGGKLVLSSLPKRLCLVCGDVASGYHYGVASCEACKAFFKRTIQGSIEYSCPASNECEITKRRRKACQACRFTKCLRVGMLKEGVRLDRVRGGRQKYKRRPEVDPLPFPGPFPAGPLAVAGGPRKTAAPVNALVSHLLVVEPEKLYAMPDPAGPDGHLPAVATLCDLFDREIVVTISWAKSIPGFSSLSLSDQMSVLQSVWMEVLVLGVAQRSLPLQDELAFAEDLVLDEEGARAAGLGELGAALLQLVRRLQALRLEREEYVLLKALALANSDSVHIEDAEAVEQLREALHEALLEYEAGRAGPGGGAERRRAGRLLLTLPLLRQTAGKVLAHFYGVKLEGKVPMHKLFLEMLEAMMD

Turning to `c1nc[nH]n1`, the outcome in assay [1], in assay [2], in [4], in [5], in assay [6] and in assay [7] was inactive. Besides, the call in assay [8], in [9], in [10], in assay [11], in [12] and in assay [13] was inactive. Besides, the call in assay [14] and in [16] was inactive. The AC50 is 59.3 µM (active) in assay [3] and 24.8 µM (active) in [15].

As to `Nc1ccc(Sc2ccc(N)cc2)cc1`, the AC50 in assay [1] was 100 µM (active); in [3] it was 41.2 µM (active); in assay [4] it was 51.2 µM (active); in assay [5], 36.6 µM (active); in assay [13] it was 62.9 µM (active); in assay [15], 7.99 µM (active). The compound was called inactive in assay [2], in assay [6], in [7], in [8], in assay [9] and in assay [10]. Further, the compound was classed as inactive in assay [11], in assay [12], in [14], in assay [17], in assay [16] and in assay [18].

In the case of `CCCCOCCOP(=O)(OCCOCCCC)OCCOCCCC`, the result in [1], in [2], in assay [4], in assay [5], in assay [6] and in [7] was inactive. Moreover, the result in assay [8], in [9], in assay [10], in [11], in assay [12] and in [13] was inactive. Also, the compound was classed as inactive in assay [14], in assay [15] and in assay [16]. Moreover, the AC50 in [3] was 1.04 µM (active) and 62.9 µM (active).

Consider `CCOP(=S)(S)OCC`, for which the outcome in assay [1], in assay [2], in assay [4], in assay [5], in assay [19] and in [6] was inactive. Besides, the compound was called inactive in [7], in assay [8], in [9], in assay [10], in assay [11] and in assay [12]. For the same compound, the call in [13], in assay [14], in assay [15], in assay [16] and in [20] was inactive. Besides, the AC50 in assay [3] was 57.5 µM (active).
